Experimental data as given in PubChem BioAssay AID1946 (Johns Hopkins Ion Channel Center, 2009).
Hit rate of the full screen: of about 2,400 compounds, about 180 (7.5%) were called active. Only a selection was taken, and actives are over-represented in it overall. Unmarked numbers belong to inactive results.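 Rule for the calls: active = readout below zero, meaning a drop past 3 SD under the dofetilide-free negative control mean; inactive = the rest.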

The compounds below were run against Potassium voltage-gated channel subfamily KQT member 2 (Rattus norvegicus) (UniProt O88943) (assay: rat KCNQ2 channel inhibition by compounds alone, confirmation, counter-screen for hERG block protector project, cell-based, CHO, FluxOR thallium flux (AID 1946)). Conditions: CHO-KCNQ2 cells, FluxOR thallium flux fluorescence; at 10 µM; active compounds read low; zero marks the 3-SD hit cutoff.
Potassium voltage-gated channel subfamily KQT member 2 (Rattus norvegicus), sequence (O88943 whole entry, looked up): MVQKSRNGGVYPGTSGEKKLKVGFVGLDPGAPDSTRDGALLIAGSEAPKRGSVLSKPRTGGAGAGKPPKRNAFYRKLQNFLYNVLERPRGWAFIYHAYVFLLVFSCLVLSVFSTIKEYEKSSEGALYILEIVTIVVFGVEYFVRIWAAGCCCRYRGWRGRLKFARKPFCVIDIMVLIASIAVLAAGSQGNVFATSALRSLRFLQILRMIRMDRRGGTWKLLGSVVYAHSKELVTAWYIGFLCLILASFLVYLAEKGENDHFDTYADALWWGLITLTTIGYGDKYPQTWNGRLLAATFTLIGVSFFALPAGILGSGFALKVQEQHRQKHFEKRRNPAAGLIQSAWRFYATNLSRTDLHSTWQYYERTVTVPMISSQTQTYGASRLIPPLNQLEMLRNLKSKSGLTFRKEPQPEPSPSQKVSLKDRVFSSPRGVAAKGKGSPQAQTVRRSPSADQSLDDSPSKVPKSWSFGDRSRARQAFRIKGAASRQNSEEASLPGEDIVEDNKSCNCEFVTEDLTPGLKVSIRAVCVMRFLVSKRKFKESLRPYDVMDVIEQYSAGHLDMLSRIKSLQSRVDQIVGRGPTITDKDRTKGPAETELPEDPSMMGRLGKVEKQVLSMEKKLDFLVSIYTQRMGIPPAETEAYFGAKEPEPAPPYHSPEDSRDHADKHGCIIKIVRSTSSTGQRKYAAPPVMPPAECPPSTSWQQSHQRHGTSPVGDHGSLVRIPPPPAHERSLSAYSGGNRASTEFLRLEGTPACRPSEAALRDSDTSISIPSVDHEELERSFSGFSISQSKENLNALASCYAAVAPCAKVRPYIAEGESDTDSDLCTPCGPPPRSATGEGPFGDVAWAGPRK
For `CCc1ccc(C(C)NC(=O)c2ccc(F)cc2)cc1` (configuration not stated), the activity change vs negative control was 43.4%.
In the case of `COc1ccccc1C(=O)Nc1ccc(C(=O)N2CCCC2)cc1`, the activity change vs negative control is reported as 14.7%.
For `CCOc1ccc(C(C)NC(=S)NC2CCCCC2)cc1` (configuration not stated), the activity change vs negative control was 40.9%.
With `O=C(O)C1C2CCC(O2)C1C(=O)Nc1ccc(F)c(Cl)c1` (configuration not stated) the activity change vs negative control was 10.3%.
`Cc1cc(SCC(=O)c2cccc([N+](=O)[O-])c2)nc(=O)[nH]1` gave an activity change vs negative control of 7.5%.
With `CC1CCc2c(sc3[nH]c(=S)n(C)c(=O)c23)C1` (configuration not stated) the activity change vs negative control was 100%.
In the case of `CC1(C)CC2CC(C)(CN2C(=S)NC(=O)c2ccccc2Cl)C1` (configuration not stated), the activity change vs negative control is reported as 37.9%.
In the case of `Cc1ccc(C(=O)Nc2sc3c(c2C(=O)O)CCCCC3)o1`, the activity change vs negative control is reported as -2.5% (active).
`COc1cccc(OC)c1OCCOCCN1CCN(C)CC1` showed an activity change vs negative control of 6.8%.
`CC(NC(=O)c1ccc(F)cc1)c1ccc2c(c1)CCCC2` (configuration not stated) showed an activity change vs negative control of 55.5%.
With `Cn1c(=S)[nH]c2scc(-c3cccs3)c2c1=O` the activity change vs negative control was 93.4%.
Work on `COc1ccc(CC(=O)Nc2ccc(-c3noc(-c4ccccc4OC)n3)cc2)cc1` yielded an activity change vs negative control of 7%.
Compound `COc1cccc2sc(Nc3nc(-c4ccccn4)cs3)nc12` has an activity change vs negative control of 34.8%.
With `CCCCOc1ccc(-c2c(C#N)c(N)[nH]c(=S)c2C#N)cc1` the activity change vs negative control was 21.3%.
For `S=c1[nH]cnc2scc(-c3ccc(Br)cc3)c12`, the activity change vs negative control was 28.5%.
In the case of `O=C(NC(=S)NNC(=O)[C@H]1C[C@@H]1c1ccccc1)c1cccc(F)c1`, the activity change vs negative control is reported as -9% (active).
For `CC(C)n1c(=S)[nH]c2scc(-c3cccs3)c2c1=O`, the activity change vs negative control was 119%.
`Cc1onc(-c2ccccc2)c1C(=O)NC(=S)Nc1sc2c(c1C#N)CCCC2` gave an activity change vs negative control of 10.5%.
`CCOc1ccc(S(=O)(=O)N2CCN(Cc3ccc4c(c3)OCO4)CC2)cc1C` was tested, and the activity change vs negative control was -5.7% (active).
`CCOC(=O)c1c(NC(=O)CN2CCN(C(=O)c3ccco3)CC2)sc2c1CCCC2` was tested, and the activity change vs negative control was 39%.
Compound `O=C1CC(O)(C(F)(F)F)Oc2c1ccc1ccccc21` (configuration not stated) has an activity change vs negative control of 49.7%.
For `O=C(CCC(=O)Nc1ccccc1)NNC(=O)c1ccco1`, the activity change vs negative control was 3.9%.
`COc1cc(C2c3c(n[nH]c3C)C(=O)N2c2ccc(C)cc2)ccc1O` (configuration not stated) was tested, and the activity change vs negative control was -5% (active).
`C=CCNC(=S)Nc1sc2c(c1C(=O)OCC)CC(C)(CC)OC2` (configuration not stated) was tested, and the activity change vs negative control was 38.9%.
`Cn1ncc2c(NNC(=O)Cc3ccccc3)ncnc21` showed an activity change vs negative control of 15.1%.
`COc1cc(NC(=O)CCCOc2ccc(Cl)cc2Cl)c(C(=O)O)cc1OC` was tested, and the activity change vs negative control was 4.3%.
`CCOC(=O)c1c(NS(=O)(=O)Cc2ccccc2)sc2c1CCCC2` gave an activity change vs negative control of 62%.
For `Cn1ncc2c(O/N=C(\N)c3ccc(C(F)(F)F)cc3)ncnc21`, the activity change vs negative control was 7.4%.
In the case of `COc1ccccc1C(=O)NNC(=O)C(=O)Nc1ccc(C)cc1`, the activity change vs negative control is reported as 162%.
`COc1ccccc1C(=O)NNC(=O)C(=O)NC1CCCCC1` showed an activity change vs negative control of 71.2%.
Work on `Cc1ccc(C(=O)NC(=S)N(C)Cc2ccccc2)cc1` yielded an activity change vs negative control of 28.6%.
With `COc1ccc(C(=O)CC(=O)C(=O)Nc2ccccc2C(F)(F)F)cc1` the activity change vs negative control was 36.8%.
In the case of `COc1ccc(C(=O)O)cc1S(=O)(=O)Nc1cccc(C(F)(F)F)c1`, the activity change vs negative control is reported as 8%.
`COc1ccc(C(=O)NCC(=O)OCn2nnc3ccccc3c2=O)cc1OC` gave an activity change vs negative control of 5.4%.
`Cc1nn(Cc2ccccc2)c2c1C(c1cccnc1)C(C#N)=C(N)O2` (configuration not stated) was tested, and the activity change vs negative control was 12.9%.
`Cc1ccc(C(=O)NC(C)c2ccc(C)c(C)c2)s1` (configuration not stated) was tested, and the activity change vs negative control was 53.7%.
With `O=C(Nn1c(O)c(C=C2N=c3ccccc3=N2)sc1=S)c1cccc(Cl)c1` the activity change vs negative control was 6.4%.
`CSC(=S)N/N=C(\C)c1ccccc1` showed an activity change vs negative control of 64.1%.
With `O=C(Nc1cccc(N=Cc2cc(Cl)cc(Br)c2O)c1)c1ccco1` the activity change vs negative control was 53.8%.
In the case of `O=C1C=C(Nc2cccc3cccnc23)c2ccccc2C1=O`, the activity change vs negative control is reported as 14.9%.
For `CCc1cc2c(=O)n(CCC(C)C)c(=S)[nH]c2s1`, the activity change vs negative control was 83.4%.
Compound `COc1ccccc1C(=O)NNC(=O)C(=O)Nc1ccc(C)c(Cl)c1` has an activity change vs negative control of 148%.
In the case of `Cn1c(=O)c2sccc2n(Cc2cccc(Br)c2)c1=O`, the activity change vs negative control is reported as 10.6%.
Work on `CC(NC(=O)c1ccncc1)C(C)(C)C` (configuration not stated) yielded an activity change vs negative control of 32.4%.
With `COc1ccc(Cn2c(O)cc(=O)[nH]c2=O)cc1` the activity change vs negative control was 1.4%.
In the case of `Cn1nnnc1SCC(=O)NC1CCCc2ccccc21` (configuration not stated), the activity change vs negative control is reported as -7.8% (active).
`Cc1ccc(C(=O)NNC(=S)NC(=O)c2ccc(Cl)cc2)cc1` showed an activity change vs negative control of 0.8%.
Work on `Cc1ccc(C(C(=O)NC(C)(C)C)N(Cc2cccnc2)C(=O)C(=O)NC2CCCCC2)o1` (configuration not stated) yielded an activity change vs negative control of 14.9%.
For `CN1CCN(S(=O)(=O)c2cccc(S(=O)(=O)c3ccc(Cl)cc3)c2)CC1`, the activity change vs negative control was 13.6%.
`Cc1cccc(OCC(=O)NC(=S)N2CCCc3ccccc32)c1` was tested, and the activity change vs negative control was -0.9% (active).
For `CC(CCc1ccccc1)NC(=S)NC(=O)c1ccco1` (configuration not stated), the activity change vs negative control was 43%.
For `O=C(NC(=S)Nc1ncc(Br)cc1Br)c1ccccc1`, the activity change vs negative control was 28.8%.
Work on `CCOc1ccc(C(=O)N(CN2CCCC2=O)c2ccc(C)cc2)cc1` yielded an activity change vs negative control of 44.8%.
`CN(C)S(=O)(=O)c1cccc(C(=O)Nc2cccnc2)c1` gave an activity change vs negative control of 8%.
`CCNC(=S)Nc1nc2c(cc1C(=O)OCC)CCCC2` gave an activity change vs negative control of 29.4%.
With `COCCCn1c(=S)[nH]c2c(sc3ccccc32)c1=O` the activity change vs negative control was 12.3%.
With `COc1cccc2cc(-c3nc4ccccc4[nH]3)c(=O)oc12` the activity change vs negative control was -9.4% (active).
`COc1ccc(-n2c(O)c(/C=C3\C=Nc4ccccc43)c(=O)[nH]c2=O)cc1` was tested, and the activity change vs negative control was -8.7% (active).
`O=C(Nc1ccc(Oc2cccnc2)cc1)c1cccc([N+](=O)[O-])c1` was tested, and the activity change vs negative control was 13.8%.
In the case of `Nn1c(SCC(=O)Nc2ccc(OC(F)F)cc2)nnc1-c1ccco1`, the activity change vs negative control is reported as -0.2% (active).
For `COc1ccc(-c2nc(=S)c3ccc4ccccc4c3[nH]2)cc1`, the activity change vs negative control was 74.5%.
For `O=C(CCCOc1ccc(Cl)cc1Cl)Nc1ccccc1C(=O)O`, the activity change vs negative control was -11.5% (active).
In the case of `CC(=O)c1c(N)[nH]c(-c2ccccc2)nc1=S`, the activity change vs negative control is reported as 22.9%.
`Cc1ccc(NC(=O)CCc2nc3sc4c(c3c(=O)[nH]2)CCCC4)c(Br)c1` was tested, and the activity change vs negative control was -0.3% (active).
In the case of `Cc1c(-c2ccn[nH]2)cc(NC(=O)c2ccc(Cl)cc2)c(=O)n1N`, the activity change vs negative control is reported as -0.8% (active).
With `CC(OC(=O)c1cc2c(s1)CCCCC2)C(=O)NC(N)=O` (configuration not stated) the activity change vs negative control was -1.8% (active).
`CC(C)(C)c1cc(-c2n[nH]c(=S)n2-c2ccccc2F)n[nH]1` showed an activity change vs negative control of 39.3%.
With `CCC(=O)Nc1nnc(-c2ccccn2)o1` the activity change vs negative control was -0.7% (active).
Work on `CCOC(=O)C(=CNc1cc(C)nn1C(C)(C)C)C(=O)OCC` yielded an activity change vs negative control of 13%.
`O=C(NC(=S)N1CCc2ccccc21)c1ccc(Br)o1` gave an activity change vs negative control of 41%.
Compound `CC(C)(C)c1ccc(C(=O)CC(=O)c2cc(Cl)ccc2O)cc1` has an activity change vs negative control of 9.8%.
For `CC1CCN(C(=S)NC(=O)c2cccs2)CC1`, the activity change vs negative control was 23.7%.
Compound `COc1cccc([C@@H]2Oc3ccc(OC)cc3C(=O)[C@H]2OC(=O)NCc2ccc3c(c2)OCO3)c1` has an activity change vs negative control of 2.3%.
`N#Cc1cc(-c2ccccc2)nnc1Oc1ccccc1` was tested, and the activity change vs negative control was -0.2% (active).
With `S=c1nc(-c2ccccc2)[nH]n1-c1ccccc1` the activity change vs negative control was 73.2%.
With `S=c1nc(Cc2ccc(Cl)cc2)[nH]c2ccccc12` the activity change vs negative control was 51.9%.
Compound `COc1ccc(-c2cc(C(=O)N3CCCC3)no2)cc1OC` has an activity change vs negative control of 24%.
